Hit rate of the full screen: of about 5,500 compounds, about 2,000 (36%) were called active. About 18% were inconclusive and are not listed. Cut-off read from the data, not from the text of the source: active = normalized growth mostly below about 0.91 (no sharp cut-off); inconclusive = no clear call, values can overlap the other calls; inactive = mostly above about 0.92. This is one part of the list.
Test: chemical genetic growth profiling, strain panel (AID 1159580);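 note: tested at 20 µM; growth read once vehicle control cultures reached saturation at 30 °C; 1 = growth at the plate median or of vehicle wells; lower values mean less growth of the strain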
Settings: growth OD

Measured: normalized growth

C[C@]12CCC3C(CC[C@]4(O)C[C@@H](O)CC[C@]34C=O)[C@@]1(O)CCC2C1=CC(=O)OC1 (stereo partly specified)
inactive: S. cerevisiae deletion strains, locus YJR066W, strain TOR1, hits give low values 0.934 | S. cerevisiae deletion strains, locus YKL009W, strain mrt4, hits give low values 0.978 | S. cerevisiae deletion strains, locus YKL068W, hits give low values 0.966 | S. cerevisiae deletion strains, locus YKL085W, strain MDH1 (second series), hits give low values 0.978 | S. cerevisiae deletion strains, locus YKL085W, strain MDH1, hits give low values 0.978 | S. cerevisiae deletion strains, locus YKL160W, strain elf1, hits give low values 0.972 | S. cerevisiae deletion strains, locus YKL190W, strain CNB1, hits give low values 0.997 | S. cerevisiae deletion strains, locus YKR001C, strain vps1, hits give low values 0.986 | S. cerevisiae deletion strains, locus YKR026C, strain gcn3, hits give low values 0.988 | S. cerevisiae deletion strains, locus YKR091W, strain srl3, hits give low values 0.981 | S. cerevisiae deletion strains, locus YLL001W, strain dnm1, hits give low values 0.975 | S. cerevisiae deletion strains, locus YLL026W, hits give low values 0.986 | S. cerevisiae deletion strains, locus YLL041C, strain sdh2, hits give low values 0.967 | S. cerevisiae deletion strains, locus YLR027C, strain aat2, hits give low values 0.958 | S. cerevisiae deletion strains, locus YLR039C, strain RIC1, hits give low values 0.975 | S. cerevisiae deletion strains, locus YLR058C, strain SHM2, hits give low values 0.989 | S. cerevisiae deletion strains, locus YLR102C, strain apc9, hits give low values 0.978 | S. cerevisiae deletion strains, locus YLR113W, strain HOG1, hits give low values 0.983 | S. cerevisiae deletion strains, locus YLR221C, strain rsa3, hits give low values 1 | S. cerevisiae deletion strains, locus YLR258W, strain gsy2, hits give low values 0.965 | S. cerevisiae deletion strains, locus YLR262C, strain YPT6 (second series), hits give low values 0.957 | S. cerevisiae deletion strains, locus YLR262C, strain YPT6, hits give low values 0.918 | S. cerevisiae deletion strains, locus YLR268W, strain sec22, hits give low values 0.979 | S. cerevisiae deletion strains, locus YLR320W, strain mms22, hits give low values 1.05 | S. cerevisiae deletion strains, locus YLR330W, strain CHS5, hits give low values 0.983 | S. cerevisiae deletion strains, locus YLR342W, strain FKS1 (second series), hits give low values 1.01 | S. cerevisiae deletion strains, locus YLR342W, strain FKS1, hits give low values 0.976 | S. cerevisiae deletion strains, locus YLR357W, strain rsc2, hits give low values 0.998 | S. cerevisiae deletion strains, locus YLR370C, strain arc18, hits give low values 0.999 | S. cerevisiae deletion strains, locus YLR371W, strain rom2, hits give low values 0.963 | S. cerevisiae deletion strains, locus YLR384C, strain iki3, hits give low values 1 | S. cerevisiae deletion strains, locus YLR418C, strain cdc73, hits give low values 0.95 | S. cerevisiae deletion strains, locus YML016C, strain PPZ1, hits give low values 0.99 | S. cerevisiae deletion strains, locus YML032C, strain rad52, hits give low values 0.976 | S. cerevisiae deletion strains, locus YML120C, strain ndi1, hits give low values 0.954 | S. cerevisiae deletion strains, locus YML124C, strain tub3, hits give low values 0.987 | S. cerevisiae deletion strains, locus YMR058W, strain fet3, hits give low values 0.969 | S. cerevisiae deletion strains, locus YMR078C, strain ctf18, hits give low values 0.965 | S. cerevisiae deletion strains, locus YMR125W, strain sto1, hits give low values 0.96 | S. cerevisiae deletion strains, locus YMR129W, hits give low values 0.982 | S. cerevisiae deletion strains, locus YMR205C, strain PFK2, hits give low values 0.881 | S. cerevisiae deletion strains, locus YMR231W, strain pep5, hits give low values 0.999 | S. cerevisiae deletion strains, locus YMR307W, strain GAS1, hits give low values 0.919 | S. cerevisiae deletion strains, locus YNL067W, strain RPL9B, hits give low values 1.01 | S. cerevisiae deletion strains, locus YNL071W, strain lat1, hits give low values 0.958 | S. cerevisiae deletion strains, locus YNL183C, strain NPR1, hits give low values 0.952 | S. cerevisiae deletion strains, locus YNL209W, strain ssb2, hits give low values 0.974 | S. cerevisiae deletion strains, locus YNL233W, strain BNI4, hits give low values 1.03 | S. cerevisiae deletion strains, locus YNL248C, strain rpa49, hits give low values 0.943 | S. cerevisiae deletion strains, locus YNL250W, strain rad50, hits give low values 0.968 | S. cerevisiae deletion strains, locus YNL271C, strain bni1, hits give low values 0.981 | S. cerevisiae deletion strains, locus YNL298W, strain CLA4, hits give low values 0.964 | S. cerevisiae deletion strains, locus YNL307C, strain MCK1, hits give low values 0.983 | S. cerevisiae deletion strains, locus YNL322C, strain KRE1 (second series), hits give low values 0.975 | S. cerevisiae deletion strains, locus YNL322C, strain KRE1, hits give low values 0.99 | S. cerevisiae deletion strains, locus YNR049C, strain mso1, hits give low values 0.971 | S. cerevisiae deletion strains, locus YNR052C, strain pop2, hits give low values 0.977 | S. cerevisiae deletion strains, locus YOL012C, strain htz1 1.05 | S. cerevisiae deletion strains, locus YOL147C, strain pex11, hits give low values 0.981 | S. cerevisiae deletion strains, locus YOR001W, strain rrp6, hits give low values 1.01 | S. cerevisiae deletion strains, locus YOR061W, strain CKA2, hits give low values 0.963 | S. cerevisiae deletion strains, locus YOR069W, strain VPS5, hits give low values 0.984 | S. cerevisiae deletion strains, locus YOR070C, strain gyp1, hits give low values 0.998 | S. cerevisiae deletion strains, locus YOR080W, strain dia2, hits give low values 0.988 | S. cerevisiae deletion strains, locus YOR083W, strain WHI5, hits give low values 0.939 | S. cerevisiae deletion strains, locus YOR106W, strain vam3, hits give low values 0.9 | S. cerevisiae deletion strains, locus YOR136W, strain idh2, hits give low values 0.981 | S. cerevisiae deletion strains, locus YOR144C, strain elg1, hits give low values 0.985 | S. cerevisiae deletion strains, locus YOR184W, strain ser1, hits give low values 0.975 | S. cerevisiae deletion strains, locus YOR231W, strain MKK1, hits give low values 1 | S. cerevisiae deletion strains, locus YOR265W, strain rbl2, hits give low values 0.975 | S. cerevisiae deletion strains, locus YOR270C, strain vph1, hits give low values 0.997 | S. cerevisiae deletion strains, locus YOR290C, strain snf2, hits give low values 0.894 | S. cerevisiae deletion strains, locus YOR316C, strain cot1, hits give low values 0.982 | S. cerevisiae deletion strains, locus YPL051W, strain arl3, hits give low values 0.995 | S. cerevisiae deletion strains, locus YPL055C, strain LGE1, hits give low values 1 | S. cerevisiae deletion strains, locus YPL078C, strain atp4, hits give low values 0.942 | S. cerevisiae deletion strains, locus YPL106C, strain sse1, hits give low values 0.871 | S. cerevisiae deletion strains, locus YPL240C, strain hsp82, hits give low values 0.988 | S. cerevisiae deletion strains, locus YPL256C, strain CLN2, hits give low values 0.974 | S. cerevisiae deletion strains, locus YPR119W, strain clb2, hits give low values 0.983 | S. cerevisiae deletion strains, locus YPR141C, strain kar3, hits give low values 0.982 | S. cerevisiae deletion strains, locus YPR163C, strain tif3, hits give low values 0.967 | S. cerevisiae deletion strains, locus YPR167C, strain met16, hits give low values 0.975 | S. cerevisiae deletion strains, strain wtn01, hits give low values 1.01 | S. cerevisiae strains, strain wild type, hits give low values 0.981
